Screening results (PubChem)
Rows were chosen to be rich in hits. Some 2.2% of all compounds tested hit in one or more screens of this group.
Beta cell apopt = blocks beta cell apoptosis | AID 435005 | protection from apoptosis, % (concentration not given with the values) | INS-1E cytokine-induced death, ATP luminescence, 48 h; percent of positive-control rescue, neutral wells zero | 300,000 tested, 0.8% active;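 active = Every replicate reaches about 75%, or at least half do and their mean reaches it too, limit read from the data; inconclusive = At least half of replicates reach the limit but their mean does not; inactive = Under half of replicates reach the limit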;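 note: 0% = cytokine-treated negative control wells and 100% = positive control rescue; higher means more ATP so stronger rescue from cytokine killing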
Shn3 3UTR inh = inhibitors of Schnurri-3 3'UTR reporter in osteoblasts. inhibition, % at 12.5 µM. 360,000 tested, 0.52% active. Clone20 osteoblast Shn3 3'UTR firefly luciferase, 24 h;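 active = mean inhibition of at least 75% with every replicate also reaching 75%; inconclusive = mean inhibition at least 75% but some replicate below; inactive = mean inhibition below 75%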;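 note: 0% = median of neutral control wells and 100% = pilot-screen positive control compound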
Calb FLC = C. albicans growth modulation with fluconazole. 300,000 tested, 0.57% active. C. albicans CaCi-2 (fluconazole-resistant clinical isolate) + fluconazole, Alamar Blue growth, 48 h. growth inhibition, % (no concentration beside the values);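 active = growth inhibition above about 58% in most replicates, limit read from the data, passing the limit was not always enough; inconclusive = exactly half the replicates above a set limit; inactive = most replicates below a set limit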;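 note: all wells also contain fluconazole at 8 µg/ml as a sub-toxic cotreatment; 0% = median of DMSO wells and 100% = median of geldanamycin control wells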
CSC inhib = blocks cancer stem cells. AID 2717. 300,000 tested, 1.1% active. cancer stem cell-like cells viability, luminescence. inhibition, % at 7.5 µM; in the data active = inhibition above about 75%; inconclusive = no clear call, values can overlap the other calls; tested in HMLE shEcad cells
PfHsp90 set2 = growth inhibition of yeast expressing Plasmodium Hsp90; 310,000 tested, 0.32% active; inhibition, % at 9.4 µM; AID 504621; S. cerevisiae expressing PfHsp90, BacTiter-Glo ATP, 48 h; yeast lacking PDR1 and PDR3 efflux regulators;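 active = every replicate shows inhibition above about 80%, whatever the replicate mean, limit read from the data; inconclusive = mean inhibition reaches the set limit but some replicate falls short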;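 note: 0% = DMSO neutral controls and 100% = 20 µM radicicol positive controls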
Numbers without * were called inactive; ? = inconclusive; / = no result given.

SMILES	Beta cell apopt	Shn3 3UTR inh	Calb FLC	CSC inhib	PfHsp90 set2
CCCCCCCCCCC[N+](C)(C)CC/C=C1/c2ccccc2Sc2ccc(Cl)cc21	98*	92*	84*	59	107*
CC(C)CN(C(=O)COc1ccc(-c2nnco2)cc1)C1CCS(=O)(=O)C1 (stereo not given)	/	1	5	-5	-12
O=[N+]([O-])c1ccc(C(=Nc2cccc3ccccc23)N2CCOCC2)cc1	3	13	100*	1	12
N#CCC(=O)N/N=C/c1cc(-c2ccccc2)n(-c2ccc(Cl)cc2)c1-c1ccccc1	109*	/	4	52	/
COc1cccc(/C=N/Nc2nc3ccccc3[nH]2)c1O	94*	?	67	68	2
Cn1ncc2c(Nc3cccc(Cl)c3)nc(Nc3cccc(Cl)c3)nc21	52	21	-7	115*	108*
O=C1C=C(Nc2ccc(F)cc2)c2ccccc2C1=O	106*	8	/	112*	32
O=C(N/N=C/c1cc(Br)ccc1O)c1ccccc1Cl	69	42	89*	20	-54
CC1(CCc2ccccc2)NC(=O)N(CC(=O)Nc2ccc3c(c2)OCCO3)C1=O (stereo not given)	-5	3	110*	-4	10
CN1CCN(S(=O)(=O)c2ccc(Sc3nnnn3-c3ccccc3)c([N+](=O)[O-])c2)CC1	/	87*	15	46	-17
CCOc1ccc(C(=O)N2CCC3(CC2)NCCc2[nH]cnc23)cc1OCC	-2	-14	-19	7	6
COc1ccc(-c2nc(-c3ccc(NC(=O)c4ccncc4)cc3)no2)cc1OC	/	90*	1	30	3
COc1ccc(/C=C2/CCC(CN3CCOCC3)C2=O)cc1 (stereo not given)	/	?	/	/	146*
c1ccc(-c2cn(-c3ccccc3)c3[n+]2CCS3)cc1	53	62	2	0	-12
O=C(CN(C(=O)c1csnn1)c1ccc(Cl)cc1)NCCc1ccccc1	-4	-10	5	/	20
Cn1ccnc1C(=O)c1cc(SCC(=O)NC2CC2)nc2ccccc12	-6	-2	6	-9	-14
N#Cc1c(N)nc2c(c1-c1ccc3c(c1)OCO3)CCc1ccccc1-2	13	4	6	82*	-66
CNc1cc(C)nc(-n2nc(C)cc2C)n1	4	-8	-6	-12	-2
O=C(Nc1ccc2nc3n(c(=O)c2c1)CCCCC3)c1cc([N+](=O)[O-])ccc1F	16	96*	-11	?	3
CC1(C)C(=O)C=C(N2CCCCC2)c2ccccc21	/	17	/	/	/
COc1ccc(N2CCN(C(=O)c3ccc(CNS(=O)(=O)c4ccc(C)cc4)cc3)CC2)cc1	8	23	-6	20	-6
Cc1ccc(C)c(S(=O)(=O)NCc2ccc(C(=O)NCc3ccco3)cc2)c1	6	3	-2	-11	2
COc1ccc(NC(=S)NCCCCCC(=O)C[N+](=O)[O-])cc1	-6	-11	-3	9	-20
Cc1ccc(NC(=O)CSCc2cc(=O)n3cc(C)sc3n2)cc1	2	-7	-2	3	5
Cc1nc2ccc(NC(=O)c3cc(S(=O)(=O)N(C)c4ccccc4)ccc3Cl)cc2s1	80*	72	-2	5	-45
SMILES	Beta cell apopt	Shn3 3UTR inh	Calb FLC	CSC inhib	PfHsp90 set2
O=C1CC(N2CCC(c3nc4ccccc4o3)CC2)C(=O)N1c1ccc(F)cc1 (stereo not given)	-5	5	0	-7	-6
O=[N+]([O-])c1ccc(S(=O)(=O)Nc2ccc(-c3ccccc3)cc2)cc1	/	-4	/	/	/
Cc1ccc(S(=O)(=O)Nc2ccc3c(c2)C(=O)N([C@H](C)CO)C[C@H](C)[C@@H](CN(C)Cc2ccccc2)O3)cc1	-5	-104	/	-11	2
O=C(Nc1cccc(Cl)c1)Nc1cc(S(=O)(=O)N2CCCCC2)ccc1Cl	51	78	-18	87*	3
CC1CC(C)(C)Nc2ccc(OC(=O)c3ccco3)cc21 (stereo not given)	-20	51	21	11	-1
Cc1sc2ncnc(N3CCN(S(=O)(=O)c4ccc(C(C)(C)C)cc4)CC3)c2c1C	124*	73	/	6	-11
Cc1c(CCOC(=O)c2ccc(Cl)cc2Cl)sc[n+]1CC(=O)c1ccccc1	-5	-6	/	-10	-25
CCCCCCSc1nsc(NC(=O)CC(C)C)n1	-6	9	-14	91*	-9
CCCN(C(=O)CCl)C1=CCCCC1	-5	6	-3	-11	5
O=C(c1ccc(C(=O)N2CCN(c3ccccc3F)CC2)nc1)N1CCN(c2ccccc2F)CC1	/	10	95*	/	-9
COc1ccc2c(c1)OC[C@H]1[C@H]2N2C(=O)c3cc(C)ccc3NC(=O)[C@@]2(C)[C@H]1c1ccccc1	1	13	/	12	104*
CCC(=O)c1cn(CC(=O)Nc2cccc(C)c2C)c2ccccc12	6	84	0	-4	38
CCn1c(=O)c(C(=O)NCCc2ccccc2)c(O)c2ccccc21	-2	3	31	95*	20
O=C(CSc1ccccn1)Nc1nonc1[N+](=O)[O-]	/	95*	5	/	25
Oc1c(CN2CCCCC2)cc(COCc2ccccc2)c2cccnc12	39	92*	0	0	-8
Cc1c(Cl)cn2c(=O)cc(CN3CCN(c4ccc(F)cc4)CC3)nc2c1Cl	1	/	49	9	/
CCOC(=O)c1c(NC(=O)COC)sc(C(C)=O)c1C	-3	-6	12	-1	/
CN1CCN(c2ccccc2NC(=O)c2ccc(-c3ccc(Cl)cc3Cl)o2)CC1	18	8	14	101*	6
O=C(NCC(c1cccs1)N1CCOCC1)c1cc(S(=O)(=O)N2CCOCC2)ccc1Cl (stereo not given)	/	-33	/	/	0
O=C(N/N=C/c1ccco1)c1cccc(N2CCCC2=O)c1	5	-44	8	-14	4
Cc1ccc2c(c1)/C(=N/OS(=O)(=O)c1ccccc1)CCS2	3	-20	1	-15	/
Cc1ccc(NC(=S)N/N=C/c2c(Cl)cccc2Cl)c(C)c1	41	23	30	101*	34
O=C1C=CC(=O)c2c(O)c(N3CCN(CCOCCO)CC3)c(Br)c(O)c21	/	93*	/	/	-17
O=[N+]([O-])c1ccc(/C=N/Nc2ccnc3cc(Cl)ccc23)o1	107*	-5	-22	15	-16
OCCN(CCO)CC(O)COc1ccc(Br)cc1 (stereo not given)	-3	-16	-12	-7	1
O=C1CCN(C(=O)c2cccs2)c2ccccc21	-7	-12	4	-28	-14
CCCn1nc([N+](=O)[O-])c(C(C#N)c2nc3ccccc3s2)c(Cl)c1=O (stereo not given)	33	0	99*	98*	-15
CC(CC(=O)N1CCc2ccccc21)n1cccn1 (stereo not given)	2	-28	-23	-12	-13
